108 sequences from PubChem BioAssay AID1508600 (Functional Genomics Laboratory (NCATS/FGL), 2020) can be followed below.

The whole screen tested about 53,000 sequences, of which about 3,700 (7%) were called active.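 The calls were made as follows: active = gene knockdowns whose robust z-score for IL-1 alpha signal is at least 2 or at most -2, so actives lie on both sides; inactive = the rest.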 This excerpt belongs to a sample that is enriched for actives.

This assay can be described thus: Components of the Cytosolic LPS Sensing Pathway: Gene Identification via Genome-wide siRNA Screen.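 Also: robust z of the log signal after scaling to non-targeting control siRNA wells of the plate.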 Particulars: RAW264.7 macrophages, IL-1a HTRF, actives lie on both sides, screened at 100 nM (by protocol), cells primed 5 h with Pam3CSK4 first. In a few lines:
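Read-out: IL-1a HTRF on supernatant, divided by plate negative-control median ×100, log-transformed and converted to robust z-score. Cells were RAW264.7 given 100 nM siRNA, Pam3CSK4-primed 5 hours, then LipidA-transfected 24 hour.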
Background: TR-FRET usually uses a lanthanide donor and a delayed reading to cut background.
For the sequence CUCCUCAGUCAACAAGAACTT against Hoxc11, the z-score was 0.176 (inactive). Regarding CCCUCCUCAGUAUUGUACUTT against Dtx2, the z-score is 2.51 (active). As for GGGAGAGCUGGCUAAAUGATT against Sptbn4, the figure is -0.956 (inactive); as for GGAAGUGGAAUAUGUCACCTT against Cd300lf, -0.206 (inactive); as for GGUGAAAAUACAUUGCCAGTT against Plk4, -0.712 (inactive).

For CCUCUUAUAUGCAUGUGGCTT against Olfr410, the z-score was -2.13 (active). As for GGUGAAGAAAGCGGAAAAGTT against Cstf3, the figure is -0.19 (inactive).

Consider GCACUACCAAGGCGAUAACTT against Tspan18, for which the z-score was -0.624 (inactive). Turning to GGUGGUAACCAAUCAUUACTT against Cd200r1, the z-score is -0.296 (inactive). GGCAGCUAAACUGUGUUAUTT against Tex11: the z-score is -1.36 (inactive).

Turning to GGAUCUGGAGAAGAUGAUGTT against Ret, the z-score is -0.822 (inactive). The result for CGCAGCCUUUACCUCCGAATT against Plekha8 reads -1.12 (inactive); that for CCUGGAGAUUCAGUACGAATT against Krt25, 1.55 (inactive).

With GGAUGUGGAGCAAGUGAAGTT against Stx1b, the z-score was -2.05 (active). On to GCGAGAUUCUUGCUUACUCTT against Slc66a2, for which the z-score is -0.472 (inactive).

With GCCACAACAAACCUACGACTT against Xpc, the z-score was -1.32 (inactive).

For the sequence GGUGUCUGGAGGGAGAUUUTT against Peli3, the z-score is 0.245 (inactive). For GGAUCUAUGGACGACCUUCTT against Kcnj10, the z-score was -0.643 (inactive). For the sequence GCUGUUAAACGAAAUGUACTT against Esx1, the z-score was -0.298 (inactive).

Take GCUAGUCUACCCAAGUGACTT against Dennd6b: the z-score is 4.35 (active).

Take GCAUUACACUGUUAAUGUUTT against Gopc: the z-score is -0.138 (inactive). As for GCUGCUUUAGCUUAGUUUUTT against Vwa7, the figure is 0.457 (inactive); as for GGAUUCAGCAGCUUCAGAATT against Rex1bd, 0.221 (inactive); as for GGUUUUGUGGGAAGAGUCATT against Ccdc163, -2.99 (active). The result for GGUAAAAUUGUCCAAGGAATT against Clec2i reads -0.109 (inactive); that for GGGUUUGAUUCAUCAAAAATT against Peli1, 0.314 (inactive). The result for GGGACUGGCACCAUUUGUUTT against Cetn4 reads -0.289 (inactive); that for GGUCAGAGCUCUGGACAAATT against Hsd3b1, 4.24 (active). For the sequence GGUCACGGAGAAACUAAAGTT against Ppme1, the z-score was 0.703 (inactive). GGUGGAAGCAAUUUUAAAUTT against Trpc7: the z-score is 0.384 (inactive). GGAUUCGCCUUUUCUACCGTT against Hoxb2: the z-score is 0.929 (inactive). The result for GGGUUUCACCCAAAGCCUUTT against Zfp354c reads -1.41 (inactive); that for CCGUUGGAGUCCAACCUAUTT against Ube2a, 2.2 (active); that for GCAUGCUGACACUUACUUUTT against Olfr878, -0.872 (inactive).

Take GGCCGUGUGCAUCUUUGUGTT against Gpr20: the z-score was 1.43 (inactive). As for CGAGAAGUACAAAAGGGAGTT against Ccdc103, the figure is -0.768 (inactive); as for GGUAGAGGAUCUCUCUAAATT against Fbxo44, -0.444 (inactive); as for GCUGGUCAAGGGUCUAGAGTT against Saa3, -2.05 (active). In the case of CCACCCUUCUUCUAUCGAATT against Ybx2, the z-score was -1.11 (inactive). As to GGAGAAAUCAAGCAAAGAUTT against Soat1, the z-score was -0.0846 (inactive). The result for CCAAAUCUGGUGUGAUUCATT against Arhgef4 reads -0.923 (inactive). The result for CCUAUACCCUGGAAAGGCATT against Pigz reads 1.59 (inactive). As for GGGCGAUGAAGAAGAGAAATT against Smad1, the z-score was -0.443 (inactive). Regarding GGACAAUUACAACACUCAATT against Ablim3, the z-score was -0.00526 (inactive). With GCGCUAGAAGGCCAGAUAUTT against Orm3, the z-score is -0.155 (inactive). The result for GGAUUUCACAGUCAAAAUUTT against Insrr reads -0.825 (inactive). As for GGAAAUCAUCUAUUCGGACTT against Klrc1, the figure is 2.62 (active); as for GGAUUCUAGGAGAGAAUCATT against Cplx3, 0.897 (inactive). The result for GGUCAGAAAAGUAUGUUGGTT against Naip5 reads 0.208 (inactive); that for CCGUUGUAUAUACCAGUAUTT against Syt1, 0.218 (inactive). Consider GGAGAACAUAAUGAAAUCUTT against Fam50a, for which the z-score was -0.0744 (inactive). The result for CCAUACUACGGAUGUUUGATT against Calb2 reads 0.677 (inactive). Regarding GGUGAUUCACAUAACAGGCTT against Npas3, the z-score is 2.05 (active).

Regarding GGUAAAACCCAAUAGUAACTT against Gclm, the z-score is 0.45 (inactive). The result for CCUUCUAGACACCAUACCCTT against Pidd1 reads 0.259 (inactive).

On to CCUUCCAUGGUGAGGAUAATT against Stim1, for which the z-score is -2 (active).

Consider GGCGACGAAGUCACCUAUATT against Carhsp1, for which the z-score was -0.0404 (inactive). The result for GGCUUCAUUCUUGUCCUCCTT against Reg3b reads -0.105 (inactive).

Consider CGACAACGACAUCAUGGAATT against Sfrp2, for which the z-score is 1.52 (inactive). As to GCCAGGAGUACUGUAUAUATT against Spint1, the z-score was -0.366 (inactive). As for GGCUGCACACAAUAUGAACTT against Mrm2, the figure is 0.134 (inactive).

With GGUAUGUCUGCAUAAAUGUTT against Cyp2c38, the z-score is 2.74 (active). The result for GCUAUCAUGAAGCUAAAUGTT against Igf2bp1 reads 0.267 (inactive); that for GGAUUACAGAAGCCCACACTT against Plekhn1, -0.719 (inactive); that for GCAUGGUUUAAUGGCUCGGTT against Atpsckmt, -1.93 (inactive). The result for GGAACAUUGGUGUUACAGCTT against Atp5j reads 2.29 (active); that for GGAUCAUCUAUACAGCACATT against Tgfb1i1, -1.85 (inactive); that for GCCCAUUGUAAUAAAAGCCTT against Dnali1, -0.582 (inactive).

For the sequence “GCAUGACAGUCAACACAAGTT against Slc35f6”, the z-score is 2.04 (active). As for GGGAUAAUGCAUGUGAAAATT against Pdk3, the figure is -0.292 (inactive). With GCCUCACUUUGACUGUCGCTT against Tpgs2, the z-score is -0.289 (inactive). For GGUUAAGGAGAAAUGUGAUTT against Mob3a, the z-score was -0.0804 (inactive). For GCAGGCUAUGUUCUGGAAUTT against Zfp212, the z-score was 2.34 (active). As to GGAUUCCAAAUGCUUACAATT against Lysmd3, the z-score was 0.757 (inactive). Regarding GUCACUGUGAUGGGAAAUUTT against Olfr895, the z-score was -0.847 (inactive). The result for GCAGGCAUCAUCACGACAUTT against Gprc5c reads 0.402 (inactive); that for GGAGGAGCUUAGCCCUUUUTT against Bad, 2.28 (active); that for GGAUCCAUCCGUCUCUAAGTT against Rprd2, 0.628 (inactive). As to GCACUUCGAAGAAAUAAAATT against Ahsa2, the z-score is 0.396 (inactive). The result for CCGGAAGAGCUUGCUUUAUTT against Sgpp2 reads 1.19 (inactive); that for GGUUUCCUUUAUCAAGAAGTT against Snrnp25, -0.00388 (inactive). Consider GGCCAGAAGAUUCCUAAAGTT against Gulp1, for which the z-score was 3.38 (active). On to GCUCUUAAAACCCACCUGATT against Gzf1, for which the z-score was -1.97 (inactive).

Regarding GGACCUUGGCCUUACACAATT against Astn2, the z-score was 2.29 (active).

Regarding AACUCCCUCCCUGUUGUAGTT against A4galt, the z-score is -0.361 (inactive). As for GAGAACAAGCCUAAGCCCATT against V1rb5, the figure is 1.44 (inactive); as for GCUGGAGUUUCAGUCAAGGTT against Ctso, -0.355 (inactive). For GGCUUUAGUUGUCUUUUAUTT against Cxcr1, the z-score is 0.609 (inactive). The result for GGACAUGAAGAUCAAGUCCTT against Rps2 reads -0.109 (inactive). As to CCUACCACAACAUGUAUCCTT against S100a11, the z-score is 2.25 (active). As for GGUACUUCUCAUGGAUAAATT against Vps45, the figure is -0.234 (inactive); as for CCUGUAAACCAGAUAAGCCTT against Defb1, -0.0772 (inactive). In the case of GGACUUUGUAACUAAUACCTT against Slco2b1, the z-score was 0.914 (inactive). The result for CCAUUCUUAGUUCACUAUATT against Rgcc reads -2.55 (active). Turning to GGGCUCUUGUGUUAAGGCATT against Krt27, the z-score was -0.119 (inactive).

GGAUAAAGGAAAAGAAACATT against Rcvrn: the z-score was -1.34 (inactive).

Consider CCAAAGUUUUAUCAGUUUGTT against Gpr87, for which the z-score is 0.653 (inactive). As for GCCGGAAACUCAAGAUAGCTT against F830208F22Rik, the figure is -0.74 (inactive); as for GCGUAACGCAGCAGCUAAGTT against Tarbp2, -3.01 (active); as for CCUGUUGAGUACUGUGCUGTT against Olfr987, -0.437 (inactive). As for GCAUUCCAACGGAUUUAAUTT against Dag1, the figure is 2.21 (active); as for GCAGAUCACUGGAGUAAACTT against Spz1, -0.381 (inactive); as for GCUUGGCUUCAGCAUAUGCTT against Phox2b, -0.867 (inactive). Regarding GGGUUCUGGGAAGGUAUAUTT against Olfr705, the z-score is -2.54 (active). The result for GGCGACAGUUGUUUUUGUGTT against Nlrp4b reads -0.588 (inactive); that for CCCUUUCCUAUGCAUUUGCTT against Olfr851, 0.97 (inactive); that for GCCCAGAUCAAUUUGAGCGTT against Grhl2, -0.674 (inactive). As for GGAAGCUGAAGGUUUGCCATT against Wipi2, the figure is -0.529 (inactive).
